# How the values were obtained:
# Assay in all cases: DAPPL (digital affinity profiling via proximity ligation, sequencing); 10 mM Tris-HCl pH 7.5, 50 mM NaCl, 1 mM DTT, 4% glycerol, room temperature, 30 min; GST-TFs on glutathione beads, 16-mer random dsDNA library, 0.1% formaldehyde crosslink after washing; high values mean tight binding
# Conditions in all cases: protein: recombinant; tags: N-terminal GST; dsDNA, one strand shown
# FLI1 = molecular target: T1, FLI1 (Homo sapiens, UniProt Q01543 1-452)
# T1 sequence: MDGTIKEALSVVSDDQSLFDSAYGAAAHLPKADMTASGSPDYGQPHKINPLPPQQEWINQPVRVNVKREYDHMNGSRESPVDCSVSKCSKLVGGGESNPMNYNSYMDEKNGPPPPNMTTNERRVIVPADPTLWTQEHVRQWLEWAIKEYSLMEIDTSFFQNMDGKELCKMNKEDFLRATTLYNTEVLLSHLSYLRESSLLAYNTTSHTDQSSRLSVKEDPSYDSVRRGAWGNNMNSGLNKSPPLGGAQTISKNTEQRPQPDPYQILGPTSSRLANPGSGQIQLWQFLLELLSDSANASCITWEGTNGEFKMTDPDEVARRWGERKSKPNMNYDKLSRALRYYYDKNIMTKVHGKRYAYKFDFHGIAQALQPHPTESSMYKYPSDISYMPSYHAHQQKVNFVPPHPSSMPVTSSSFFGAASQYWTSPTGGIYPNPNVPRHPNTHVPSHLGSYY
# Summary of the method: (§1)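 Yeast served to express human transcription factors as GST fusions, which were then captured on glutathione beads and labelled with DNA barcodes. Pooled with a tag-only sample, they were incubated with 200 nmole of a 16-mer random double-stranded DNA library for 30 min at room temperature in Tris/NaCl/DTT/glycerol buffer, washed, crosslinked with 0.1% formaldehyde, ligated by proximity, amplified by PCR and sequenced. Dividing each hexamer's read frequency for a factor by its frequency for the tag-only sample gives the binding signal.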
# ELK1 = molecular target: T2, ELK1 (Homo sapiens, UniProt P19419 1-428)
# T2 sequence: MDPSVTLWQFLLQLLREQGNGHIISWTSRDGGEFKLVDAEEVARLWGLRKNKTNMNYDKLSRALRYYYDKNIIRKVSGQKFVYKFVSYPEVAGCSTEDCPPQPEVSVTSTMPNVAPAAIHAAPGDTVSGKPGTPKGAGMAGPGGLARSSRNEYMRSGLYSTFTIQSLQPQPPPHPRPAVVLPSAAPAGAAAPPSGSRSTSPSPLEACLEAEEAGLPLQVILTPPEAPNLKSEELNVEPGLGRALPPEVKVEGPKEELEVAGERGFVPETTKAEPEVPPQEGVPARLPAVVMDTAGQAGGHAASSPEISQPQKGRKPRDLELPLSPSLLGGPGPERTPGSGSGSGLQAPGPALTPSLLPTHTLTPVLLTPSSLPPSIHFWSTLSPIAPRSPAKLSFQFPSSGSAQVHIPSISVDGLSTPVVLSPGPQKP
# Summary of the method: as §1
# GABPA = molecular target: T3, GABPA (Homo sapiens, UniProt Q06546 1-454)
# T3 sequence: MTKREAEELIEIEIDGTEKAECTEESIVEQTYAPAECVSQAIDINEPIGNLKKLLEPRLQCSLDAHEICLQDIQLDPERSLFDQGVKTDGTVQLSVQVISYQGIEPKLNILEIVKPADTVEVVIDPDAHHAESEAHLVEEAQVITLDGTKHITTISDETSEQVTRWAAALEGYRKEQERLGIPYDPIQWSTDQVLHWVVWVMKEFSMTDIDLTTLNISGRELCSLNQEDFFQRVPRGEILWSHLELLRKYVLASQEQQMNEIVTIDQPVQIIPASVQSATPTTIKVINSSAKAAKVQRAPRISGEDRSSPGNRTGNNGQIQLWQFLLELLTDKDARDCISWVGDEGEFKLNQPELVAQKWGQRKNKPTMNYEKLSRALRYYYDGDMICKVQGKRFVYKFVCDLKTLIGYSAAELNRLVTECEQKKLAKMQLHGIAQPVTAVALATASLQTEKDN
# Summary of the method: as §1
# ERG = molecular target: T4, ERG (Homo sapiens, UniProt P11308 1-479)
# T4 sequence: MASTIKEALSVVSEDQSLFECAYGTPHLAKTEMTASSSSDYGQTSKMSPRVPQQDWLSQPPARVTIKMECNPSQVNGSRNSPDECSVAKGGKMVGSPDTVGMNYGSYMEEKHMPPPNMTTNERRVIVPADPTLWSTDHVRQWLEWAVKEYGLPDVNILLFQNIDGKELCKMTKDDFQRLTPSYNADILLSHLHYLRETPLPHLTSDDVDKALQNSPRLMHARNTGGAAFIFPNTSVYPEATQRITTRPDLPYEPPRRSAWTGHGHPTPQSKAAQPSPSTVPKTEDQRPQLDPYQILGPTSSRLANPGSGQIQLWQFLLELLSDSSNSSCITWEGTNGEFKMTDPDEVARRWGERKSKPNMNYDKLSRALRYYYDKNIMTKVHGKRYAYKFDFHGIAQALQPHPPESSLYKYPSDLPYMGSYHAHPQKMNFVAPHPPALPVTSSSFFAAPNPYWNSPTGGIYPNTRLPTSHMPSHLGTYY
# Summary of the method: as §1
# ELF1 = ELF1 (Homo sapiens, UniProt P32519 1-619)
# ELF1, sequence (P32519 whole entry): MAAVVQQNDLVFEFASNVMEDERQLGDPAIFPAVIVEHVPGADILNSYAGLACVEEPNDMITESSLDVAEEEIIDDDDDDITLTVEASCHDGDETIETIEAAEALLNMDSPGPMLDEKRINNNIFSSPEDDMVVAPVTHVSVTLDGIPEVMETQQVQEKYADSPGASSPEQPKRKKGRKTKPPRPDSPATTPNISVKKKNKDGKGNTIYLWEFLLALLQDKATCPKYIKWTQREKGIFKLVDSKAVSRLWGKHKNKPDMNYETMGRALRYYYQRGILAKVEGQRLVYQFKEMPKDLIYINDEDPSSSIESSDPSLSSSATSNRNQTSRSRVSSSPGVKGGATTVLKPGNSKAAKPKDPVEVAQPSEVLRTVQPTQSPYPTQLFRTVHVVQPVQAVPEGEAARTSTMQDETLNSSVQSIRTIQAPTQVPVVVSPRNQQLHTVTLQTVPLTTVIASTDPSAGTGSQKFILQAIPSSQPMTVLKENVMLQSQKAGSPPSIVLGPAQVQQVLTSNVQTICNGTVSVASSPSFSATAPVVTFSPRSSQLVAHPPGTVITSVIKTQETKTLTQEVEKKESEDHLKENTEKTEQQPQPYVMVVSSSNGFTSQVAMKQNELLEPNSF
# Summary of the method: as §1
# EHF = molecular target: T5, EHF (Homo sapiens, UniProt Q9NZC4 1-300)
# T5 sequence: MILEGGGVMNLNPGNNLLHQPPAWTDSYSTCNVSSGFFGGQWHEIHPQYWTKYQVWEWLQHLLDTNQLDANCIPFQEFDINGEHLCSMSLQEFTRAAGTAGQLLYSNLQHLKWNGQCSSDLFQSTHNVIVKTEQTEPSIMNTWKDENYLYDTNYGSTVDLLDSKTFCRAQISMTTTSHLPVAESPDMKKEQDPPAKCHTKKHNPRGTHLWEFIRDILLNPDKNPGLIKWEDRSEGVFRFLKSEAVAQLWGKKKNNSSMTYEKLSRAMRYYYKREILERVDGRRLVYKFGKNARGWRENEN
# Summary of the method: as §1
# SPI1 = SPI1 (Homo sapiens, UniProt P17947 1-270)
# Summary of the method: as §1
# SPIB = SPIB (Homo sapiens, UniProt Q01892 1-262)
# SPIB, sequence (Q01892 whole entry): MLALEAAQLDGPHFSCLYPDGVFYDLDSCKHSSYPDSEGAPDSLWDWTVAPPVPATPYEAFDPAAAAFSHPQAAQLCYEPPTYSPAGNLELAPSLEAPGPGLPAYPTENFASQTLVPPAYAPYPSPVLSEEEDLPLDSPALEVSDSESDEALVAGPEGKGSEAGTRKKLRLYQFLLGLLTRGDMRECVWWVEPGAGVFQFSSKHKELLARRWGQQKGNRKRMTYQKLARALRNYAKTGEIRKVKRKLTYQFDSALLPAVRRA
# Summary of the method: as §1
# ELK3 = molecular target: T6, ELK3 (Homo sapiens, UniProt P41970 1-407)
# T6 sequence: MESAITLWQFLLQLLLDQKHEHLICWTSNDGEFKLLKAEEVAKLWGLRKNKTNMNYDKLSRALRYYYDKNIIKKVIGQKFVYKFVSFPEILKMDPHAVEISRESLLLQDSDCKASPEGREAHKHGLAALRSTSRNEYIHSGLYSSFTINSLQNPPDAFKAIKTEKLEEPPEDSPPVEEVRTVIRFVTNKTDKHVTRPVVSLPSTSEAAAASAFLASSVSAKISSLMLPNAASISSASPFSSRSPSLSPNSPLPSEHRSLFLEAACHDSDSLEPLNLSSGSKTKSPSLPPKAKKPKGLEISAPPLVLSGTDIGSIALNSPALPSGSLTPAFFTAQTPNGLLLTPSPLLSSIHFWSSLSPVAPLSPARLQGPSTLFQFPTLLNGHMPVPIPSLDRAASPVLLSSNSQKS
# Summary of the method: as §1
sequence,measurement,setting,value
ATCCGC,binding signal,FLI1,"1.82 fold enrichment (6-mer frequency, TF over GST control)"
same,binding signal,ELK1,"1.86 fold enrichment (6-mer frequency, TF over GST control)"
same,binding signal,GABPA,"1.57 fold enrichment (6-mer frequency, TF over GST control)"
same,binding signal,ERG,"1.93 fold enrichment (6-mer frequency, TF over GST control)"
same,binding signal,ELF1,"1.76 fold enrichment (6-mer frequency, TF over GST control)"
same,binding signal,EHF,"1.82 fold enrichment (6-mer frequency, TF over GST control)"
same,binding signal,SPI1,"1.74 fold enrichment (6-mer frequency, TF over GST control)"
same,binding signal,SPIB,"1.82 fold enrichment (6-mer frequency, TF over GST control)"
same,binding signal,ELK3,"2.04 fold enrichment (6-mer frequency, TF over GST control)"
